PREPL inhibitor: PREPL enzyme inhibitors, primary screen, biochemical, fluorescence polarization. Prolyl endopeptidase-like (Homo sapiens), Q4J6C6. recombinant PREPL, fluorescence polarization activity-based probe. AID 2751, 2010. inhibition, % at 5.96 µM. 320,000 tested, 0.68% active; in the data active = inhibition above about 43%;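 also: 0% = enzyme with DMSO and 100% = wells lacking enzyme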
GSTO1 counter: inhibitors of recombinant GSTO1, primary screen, counter-screen for RBBP9 inhibitor project, biochemical, fluorescence polarization; Glutathione S-transferase omega-1 (Homo sapiens), P78417; activity-based probe fluorescence polarization; inhibition, % at 5.96 µM; 300,000 tested, 1.1% active; AID 1974, 2009;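 active = inhibition above the campaign mean inhibition plus 3 SD, cut at about 35% in these data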;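 also: 0% = GSTO1-1 with DMSO and 100% = wells lacking GSTO1-1 enzyme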
Target sequence (P78417 whole entry, looked up): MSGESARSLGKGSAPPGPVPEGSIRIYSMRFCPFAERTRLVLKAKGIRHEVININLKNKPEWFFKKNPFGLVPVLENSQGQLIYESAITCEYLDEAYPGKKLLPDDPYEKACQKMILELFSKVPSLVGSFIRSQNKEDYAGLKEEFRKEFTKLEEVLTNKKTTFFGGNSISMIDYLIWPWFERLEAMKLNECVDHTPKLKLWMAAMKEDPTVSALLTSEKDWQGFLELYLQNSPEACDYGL
LYPLA2 counter: LYPLA2 inhibitors, primary screen, counter-screen for PME1 inhibitor project, biochemical, fluorescence polarization, FP-Rh probe ABPP | 320,000 tested, 0.38% active | inhibition, % at 5.9 µM | recombinant LYPLA2 | AID 2177, 2009 | Acyl-protein thioesterase 2 (Homo sapiens), O95372;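 active = inhibition above the screen-wide mean plus 3 SD, limit set per campaign, cut at about 26% in these data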;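 also: 0% = LYPLA2 with DMSO and 100% = wells lacking LYPLA2 enzyme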
Fam108B inh: mouse Fam108B serine hydrolase inhibitors, primary screen, counter-screen for RBBP9 inhibitor project, biochemical, fluorescence polarization; AID 1947, 2009; inhibition, % at 9.51 µM; recombinant Fam108B, FP-Rh probe fluorescence polarization; 300,000 tested, 0.33% active;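 active = inhibition above the screen mean inhibition plus 3 SD, computed separately per campaign, cut at about 18% in these data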;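 also: inhibitors lower polarization as less probe binds the enzyme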
LYPLA1 counter: LYPLA1 inhibitors, primary screen, counter-screen for PME1 inhibitor project, biochemical, fluorescence polarization, FP-Rh probe ABPP. Acyl-protein thioesterase 1 (Homo sapiens), O75608. recombinant LYPLA1. inhibition, % at 5.9 µM. 320,000 tested, 0.16% active. AID 2174, 2009;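 active = inhibition above the mean of all tested compounds plus 3 SD, set per campaign, cut at about 14% in these data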;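 also: inhibitors block serine hydrolase probe labeling of LYPLA1 so polarization falls; 0% = enzyme with DMSO and 100% = wells lacking LYPLA1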
Target sequence (O75608 whole entry, looked up): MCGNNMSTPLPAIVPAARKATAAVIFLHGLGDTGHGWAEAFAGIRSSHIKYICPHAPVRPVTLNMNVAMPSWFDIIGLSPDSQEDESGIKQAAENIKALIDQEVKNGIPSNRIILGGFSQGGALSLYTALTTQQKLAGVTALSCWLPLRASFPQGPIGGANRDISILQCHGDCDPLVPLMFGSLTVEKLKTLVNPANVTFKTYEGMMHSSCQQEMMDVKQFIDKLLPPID
PME-1 inh: PME-1 inhibitors via competitive probe labeling, primary screen, biochemical, fluorescence polarization, FP-Rh probe, HTS | Protein phosphatase methylesterase 1 (Homo sapiens), Q9Y570 | recombinant PME-1 | inhibition, % at 5.9 µM | 320,000 tested, 0.53% active | AID 2130, 2009;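 active = inhibition above the campaign mean of all compounds plus 3 SD, cut at about 26% in these data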;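 also: competitive labeling of PME-1 active site by serine hydrolase directed probe; 0% = PME-1 with DMSO and 100% = wells lacking PME-1 enzyme; inhibitors block probe labeling so polarization falls and inhibition rises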
Fam108b inh conf: mouse Fam108b serine hydrolase inhibitors, confirmation, counter-screen for RBBP9 inhibitor project, biochemical, fluorescence polarization, triplicate; shares compounds with Fam108B inh; recombinant Fam108b, FP-Rh probe fluorescence polarization; inhibition, % at 9.51 µM; 930 tested, 44% active; AID 1978, 2009;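 active = inhibition above a limit from the primary screen, the mean over all compounds plus 3 SD, cut at about 19% in these data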;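 also: 0% = median of active Fam108b wells and 100% = catalytically dead S170A mutant; inhibitors free the probe so polarization falls as inhibition rises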
Fam108b ABPP HTS: inhibition of mouse Fam108b by HTS hits, late-stage follow-up, biochemical, gel-based ABPP, soluble recombinant form. shares compounds with Fam108B inh. fluorophosphonate probe. inhibition, % at 20 µM. 260 tested, 44% active; in the data active = inhibition above about 40%
Starred values were filed as active, the others as inactive; / = no result given. Compounds with a hit are over-represented: about 2% of the library has one in this group of screens.

SMILES | PREPL inhibitor | GSTO1 counter | LYPLA2 counter | Fam108B inh | LYPLA1 counter | PME-1 inh | Fam108b inh conf | others
CN(C)S(=O)(=O)c1cccc(NC(=O)COC(=O)c2cc(-c3cccc(Br)c3)nc3ccccc23)c1 | -21 | -36 | -21 | 31* | -15 | 5 | 60* | Fam108b ABPP HTS=90*
COC(CNC(=O)C1CCCN(S(=O)(=O)c2c(C)noc2/C=C/c2cccs2)C1)OC (centres undefined) | 14 | 15 | 3 | -2 | 2 | 11 | /
CCOc1cc(-c2nc(C)c(C(C)=O)n2O)ccc1OCC(=O)Nc1cccc(C)c1 | 10 | 3 | -3 | 4 | -3 | 7 | /
Nc1ccc2nc(-c3cccc(-c4nc5ccc(N)cc5[nH]4)c3)[nH]c2c1 | 28 | -7 | -10 | 25* | -4 | 51* | 146* | Fam108b ABPP HTS=90*
O=[N+]([O-])c1cccc(-c2nc(-c3cccs3)c(-c3cccs3)[nH]2)c1 | 17 | -3 | 8 | 26* | -4 | 32* | 7
N=c1oc2cc(O)ccc2cc1C(=O)Nc1ccc(Br)cc1 | 8 | 15 | -3 | 33* | 6 | 9 | 164* | Fam108b ABPP HTS=40*
Cc1ccc2c(c1)N(CC(=O)N1CCCC1)C(=O)c1cccnc1O2 | -4 | 1 | 6 | -1 | 2 | 1 | /
OCCNC(=S)Nc1ccc2nsnc2c1 | 22 | 85* | 12 | 28* | 14 | 24 | -1
Cn1c(=O)c(C#N)c(-c2ccc(F)cc2)c2cc(C(=O)c3cc(Cl)cc(Cl)c3O)cnc21 | -3 | 23 | 3 | 22* | 1 | 63* | 22*
COc1ccccc1OCC(=O)Nc1nonc1NC(=O)COc1ccccc1OC | -4 | 3 | -6 | 3 | -3 | 6 | /
COc1ccccc1OCCCC(=O)Nc1ccc(N2CCOCC2)cc1 | 8 | -4 | 8 | 3 | 1 | -3 | /
COc1ccc(/C=C/c2onc(C)c2S(=O)(=O)N2CCC(C(=O)N3CCCCCC3)CC2)cc1 | 20 | -5 | 12 | -2 | -4 | 2 | /
COc1ccc(NC(=O)NNS(=O)(=O)c2ccc(OC)c(OC)c2)c(OC)c1 | 0 | -1 | 4 | 3 | -1 | -4 | /
CCNC(=O)c1ccccc1NC(=O)C1CC(=O)N(C(C)C)C1 (centres undefined) | 11 | 4 | 0 | 4 | -1 | 2 | /
O=C(c1cc([N+](=O)[O-])ccc1N1CCCCC1)N1CCCCC1 | 15 | 9 | 1 | 38* | -2 | 1 | -10
O=[N+]([O-])c1cccc(-c2nc(-c3ccccc3)c(-c3cccs3)[nH]2)c1 | -10 | -4 | 1 | -2 | 2 | 2 | /
COc1ccc(NC(=O)c2cc3c(-c4ccc(OC)c(OC)c4)nn(C)c3s2)cc1OC | 26 | 3 | 2 | 46* | 9 | 17 | -1
Cc1ccc(-c2nc(Nc3ccc(O)cc3)c3ccccc3n2)cc1 | 18 | -11 | 9 | 35* | -6 | 41* | 3
O=C(N/N=C/c1c[nH]c2ccccc12)c1ccn(Cc2ccc(Cl)cc2Cl)n1 | 33 | 5 | 1 | 21* | -10 | 17 | 0
Cc1nc2cc(NC(=O)N3CCN(c4ccccn4)CC3)ccc2o1 | -5 | 0 | 4 | -2 | 1 | -2 | /
C=C(C)Cn1c(SCC(=O)N/N=C/c2c(O)ccc3ccccc23)nc2ccccc2c1=O | 3 | 15 | -8 | 29* | -4 | -10 | -15
CCc1nc(CN2CCN(c3cc(C(F)(F)F)ccn3)CC2)c(C)[nH]1 | 9 | 6 | 3 | 2 | 2 | 13 | /
COc1ccc(/C(C)=N/Nc2ccc(C(=O)O)cc2)c(OC)c1 | -7 | -4 | -2 | 1 | 1 | -6 | /
O=c1cc(CSc2ccc(Cl)cc2)[nH]c2[nH]n(-c3ccccc3)c(=O)c12 | 37 | -191 | 7 | 19* | -4 | 10 | -2

Screening data as filed in PubChem BioAssay.
